Source: PubChem BioAssay AID1159580 (chemical genetic matrix, 2015)
“And” between values parts separate entries of the source, which are not always exact repeats. Equal entries are not always repeated. Hit rate of the full screen: of about 5,500 compounds, about 2,000 (36%) were called active. Roughly 18% stayed inconclusive and do not appear here. Cut-off read from the data, not from the text of the source: active = normalized growth mostly below about 0.91 (no sharp cut-off); inconclusive = no clear call, values can overlap the other calls; inactive = mostly above about 0.92. Some of the results follow.

Assay: chemical genetic growth profiling, strain panel (AID 1159580);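 note: tested at 20 µM; growth read once vehicle control cultures reached saturation at 30 °C; 1 = growth at the plate median or of vehicle wells; lower values mean less growth of the strain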
Settings: S. cerevisiae deletion strains, growth OD

Measured: normalized growth

COc1ccc(CC(=O)c2ccc(O)cc2O)cc1
active: locus YDL192W, strain arf1, stronger effect = lower value 0.865 | locus YDR137W, strain rgp1, stronger effect = lower value 0.733 | locus YDR195W, strain ref2 1.19 [resistant] | locus YDR318W, strain mcm21, stronger effect = lower value 0.912 | locus YDR392W, strain spt3, stronger effect = lower value 0.455 | locus YER155C, strain BEM2 (second series), stronger effect = lower value 0.768 | locus YGL086W, strain mad1, stronger effect = lower value 0.928
inactive: locus YAL021C, strain ccr4, stronger effect = lower value 0.998 | locus YAL026C, strain drs2, stronger effect = lower value 0.954 | locus YAL030W, strain snc1, stronger effect = lower value 0.985 | locus YBL061C, strain skt5, stronger effect = lower value 0.986 | locus YBR009C, strain hhf1, stronger effect = lower value 0.937 | locus YBR021W, strain FUR4, stronger effect = lower value 0.894 | locus YBR023C, strain chs3, stronger effect = lower value 0.958 | locus YBR171W, strain sec66, stronger effect = lower value 0.973 | locus YBR229C, strain ROT2, stronger effect = lower value 0.969 | locus YBR231C, strain swc5, stronger effect = lower value 0.989 | locus YBR279W, strain paf1, stronger effect = lower value 0.99 | locus YCL011C, strain gbp2, stronger effect = lower value 0.973 | locus YCL016C, strain dcc1, stronger effect = lower value 0.961 | locus YCL029C, strain bik1, stronger effect = lower value 0.953 | locus YCL061C, strain MRC1, stronger effect = lower value 0.965 | locus YCL069W, strain vba3, stronger effect = lower value 0.982 | locus YCR088W, strain abp1, stronger effect = lower value 0.988 | locus YDL005C, strain med2, stronger effect = lower value 1.01 | locus YDL035C, strain GPR1, stronger effect = lower value 0.94 | locus YDL040C, strain nat1, stronger effect = lower value 0.977 | locus YDL074C, strain BRE1, stronger effect = lower value 0.848 | locus YDL101C, strain DUN1, stronger effect = lower value 0.969 | locus YDL185W, strain tfp1, stronger effect = lower value 0.983 | locus YDR001C, strain nth1, stronger effect = lower value 0.992 | locus YDR069C, strain doa4, stronger effect = lower value 1 | locus YDR101C, strain arx1, stronger effect = lower value 0.956 | locus YDR159W, strain sac3, stronger effect = lower value 0.96 | locus YDR162C, strain NBP2, stronger effect = lower value 0.872 | locus YDR297W, strain sur2, stronger effect = lower value 0.988 | locus YDR334W, strain swr1, stronger effect = lower value 0.991 | locus YDR335W, strain msn5, stronger effect = lower value 0.975 | locus YDR388W, stronger effect = lower value 0.963 | locus YDR502C, strain sam2, stronger effect = lower value 0.924 | locus YEL003W, strain gim4, stronger effect = lower value 0.969 | locus YEL037C, strain rad23, stronger effect = lower value 0.997 | locus YEL061C, strain CIN8 (second series), stronger effect = lower value 0.994 | locus YER015W, strain faa2, stronger effect = lower value 0.971 | locus YER016W, strain bim1, stronger effect = lower value 0.996 | locus YER110C, stronger effect = lower value 0.975 | locus YER111C, strain swi4, stronger effect = lower value 0.998 | locus YER155C, strain BEM2, stronger effect = lower value 0.956 | locus YER167W, strain BCK2, stronger effect = lower value 0.962 | locus YFR010W, strain ubp6, stronger effect = lower value 1.01 | locus YGL078C, strain dbp3, stronger effect = lower value 0.983 | locus YGL167C, strain pmr1, stronger effect = lower value 0.984 | locus YGL173C, strain kem1, stronger effect = lower value 0.979 | locus YGL227W, strain vid30, stronger effect = lower value 0.997 | locus YGL240W, strain doc1, stronger effect = lower value 0.925 | locus YGL248W, strain PDE1, stronger effect = lower value 0.922 | locus YGL253W, strain hxk2, stronger effect = lower value 0.982 | locus YGR135W, strain pre9, stronger effect = lower value 0.934 | locus YGR252W, strain gcn5, stronger effect = lower value 0.841 | locus YHR013C, strain ard1, stronger effect = lower value 0.963 | locus YHR027C, strain rpn1, stronger effect = lower value 0.987 | locus YHR030C, strain SLT2, stronger effect = lower value 0.953 and 0.949 | locus YHR079C, strain IRE1 (second series), stronger effect = lower value 0.978 | locus YHR079C, strain IRE1, stronger effect = lower value 0.959 | locus YHR094C, strain hxt1, stronger effect = lower value 0.982 | locus YHR129C, strain ARP1, stronger effect = lower value 0.968 | locus YHR142W, strain chs7, stronger effect = lower value 0.925 | locus YHR200W, strain rpn10, stronger effect = lower value 0.956 | locus YIL066C, strain RNR3, stronger effect = lower value 0.953 | locus YIL073C, strain SPO22, stronger effect = lower value 0.866 | locus YIL125W, strain kgd1, stronger effect = lower value 1 | locus YIR030C, strain dcg1, stronger effect = lower value 0.972 | locus YJL092W, strain hpr5, stronger effect = lower value 0.987 | locus YJL095W, strain BCK1 (second series), stronger effect = lower value 0.981 | locus YJL095W, strain BCK1, stronger effect = lower value 0.812 and 0.951 | locus YJL115W, strain asf1, stronger effect = lower value 1.01 | locus YJL129C, strain trk1, stronger effect = lower value 0.931 | locus YJL134W, strain LCB3, stronger effect = lower value 0.981 | locus YJL154C, strain vps35, stronger effect = lower value 0.992 | locus YJL164C, strain tpk1, stronger effect = lower value 0.952 | locus YJL166W, strain qcr8, stronger effect = lower value 0.944 | locus YJL168C, strain set2, stronger effect = lower value 0.972 | locus YJL187C, strain SWE1 (second series), stronger effect = lower value 0.958 | locus YJL187C, strain SWE1, stronger effect = lower value 0.987 | locus YJR066W, strain TOR1, stronger effect = lower value 0.93 | locus YKL009W, strain mrt4, stronger effect = lower value 0.956
